# The full list was thinned out, with hits kept by preference.
# Dicer inh = inhibitors of Dicer pre-microRNA processing, primary screen, biochemical, cat-ELCCA, chemiluminescence | 47,000 tested, 6% active | cat-ELCCA pre-miR-21 Dicer processing; active compounds read high | z-score at 25 µM; in the data active = z-score above about 3, passing the limit was not always enough;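 also: plate controls were vehicle for no effect and no enzyme for full effect; higher signal means more uncleaved substrate so more Dicer inhibition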
# Target sequence (Q9UPY3 whole entry, looked up): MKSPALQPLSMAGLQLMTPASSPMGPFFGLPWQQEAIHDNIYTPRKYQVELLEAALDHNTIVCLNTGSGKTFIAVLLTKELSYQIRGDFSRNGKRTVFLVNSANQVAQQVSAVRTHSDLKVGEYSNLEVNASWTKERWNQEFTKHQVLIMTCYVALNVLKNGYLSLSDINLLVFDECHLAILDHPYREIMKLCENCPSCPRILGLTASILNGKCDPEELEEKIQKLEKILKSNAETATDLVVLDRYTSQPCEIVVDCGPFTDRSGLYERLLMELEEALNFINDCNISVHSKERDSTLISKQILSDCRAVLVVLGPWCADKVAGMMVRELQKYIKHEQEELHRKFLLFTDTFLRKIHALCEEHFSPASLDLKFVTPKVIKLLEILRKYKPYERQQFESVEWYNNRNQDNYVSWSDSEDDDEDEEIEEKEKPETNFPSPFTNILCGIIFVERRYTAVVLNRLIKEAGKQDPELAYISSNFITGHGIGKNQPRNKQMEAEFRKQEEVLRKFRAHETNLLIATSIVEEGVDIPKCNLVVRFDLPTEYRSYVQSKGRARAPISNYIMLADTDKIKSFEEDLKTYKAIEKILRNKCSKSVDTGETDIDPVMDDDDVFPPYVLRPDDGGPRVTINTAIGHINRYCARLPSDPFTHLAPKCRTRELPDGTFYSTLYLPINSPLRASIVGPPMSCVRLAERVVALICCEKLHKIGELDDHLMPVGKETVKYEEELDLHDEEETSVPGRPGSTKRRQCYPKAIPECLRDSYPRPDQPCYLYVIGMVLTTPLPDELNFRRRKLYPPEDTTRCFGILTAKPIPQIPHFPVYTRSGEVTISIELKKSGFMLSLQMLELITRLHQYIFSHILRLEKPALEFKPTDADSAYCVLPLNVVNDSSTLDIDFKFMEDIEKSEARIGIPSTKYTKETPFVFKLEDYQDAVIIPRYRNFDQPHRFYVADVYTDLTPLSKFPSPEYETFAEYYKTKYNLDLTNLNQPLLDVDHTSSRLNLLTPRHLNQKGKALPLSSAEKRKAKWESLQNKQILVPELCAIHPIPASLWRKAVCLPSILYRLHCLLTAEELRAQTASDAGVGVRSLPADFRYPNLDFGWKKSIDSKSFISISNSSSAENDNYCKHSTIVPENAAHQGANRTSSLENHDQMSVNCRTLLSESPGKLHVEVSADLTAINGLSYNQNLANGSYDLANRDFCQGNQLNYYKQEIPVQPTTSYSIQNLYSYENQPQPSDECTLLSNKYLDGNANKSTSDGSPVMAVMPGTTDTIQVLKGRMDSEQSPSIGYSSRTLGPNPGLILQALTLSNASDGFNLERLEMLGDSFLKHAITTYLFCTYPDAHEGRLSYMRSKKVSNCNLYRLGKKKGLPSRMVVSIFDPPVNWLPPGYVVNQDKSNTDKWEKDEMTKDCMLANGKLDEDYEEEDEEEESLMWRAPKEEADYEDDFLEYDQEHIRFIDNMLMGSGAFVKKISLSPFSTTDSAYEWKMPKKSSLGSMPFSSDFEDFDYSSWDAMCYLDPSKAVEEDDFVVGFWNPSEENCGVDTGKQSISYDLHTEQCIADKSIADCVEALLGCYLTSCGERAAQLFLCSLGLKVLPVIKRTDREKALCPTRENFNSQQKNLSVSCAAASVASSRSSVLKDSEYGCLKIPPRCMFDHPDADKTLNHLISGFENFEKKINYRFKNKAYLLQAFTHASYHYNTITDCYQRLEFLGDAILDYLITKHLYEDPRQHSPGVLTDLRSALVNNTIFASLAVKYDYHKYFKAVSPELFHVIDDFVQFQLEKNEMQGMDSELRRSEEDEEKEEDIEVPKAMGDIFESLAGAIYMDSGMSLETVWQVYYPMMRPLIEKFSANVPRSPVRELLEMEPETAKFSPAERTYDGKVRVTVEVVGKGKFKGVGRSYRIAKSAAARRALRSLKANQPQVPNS
# Numbers without * were called inactive.
SMILES,Dicer inh
CCOc1nc(-c2ccc(Cl)cc2)ccc1-c1noc(C(C)C)n1,-0.6
COc1ccc(-c2cc(=O)c3ccc(O)cc3o2)cc1,0.66
C(=N\Nc1nc2ccccc2s1)/c1cccs1,-0.23
CCOC(=O)C(=CNc1ccc(F)cc1)C(=O)OCC,-0.11
COc1ccc(S(=O)(=O)NC(C)c2ccccc2)cc1-c1nnc2c3ccccc3c(C)nn12 (configuration not stated),1.8
c1ccc2c(c1)N1CC3(CCCCC3)CNC1C21OCCO1 (configuration not stated),-4.9
Cc1cccn2cc(-c3cccc(NS(=O)(=O)c4ccc(Br)cc4)c3)nc12,4.1*
CCCCSC1=C(C#N)C(=O)NC(c2ccccc2O)S1 (configuration not stated),0.9
CC1CCc2c(sc3nnn(CC(=O)N4CCCCC4)c(=O)c23)C1 (configuration not stated),2
CCOC(=O)c1nn(-c2ccc(C(C)(C)C)cc2)c(=O)c(C#N)c1C,-1.3
Fc1ccc(CN2CCCN(Cc3ccc(F)cc3)C2c2ccc3c(c2)CCO3)cc1,-0.74
Cc1c(Br)c([N+](=O)[O-])nn1CC(=O)NCCCN1CCOCC1,-0.49
Cc1nn2c3c(cnc2c1-c1ccc(F)cc1)C(=O)CC(c1ccc(F)cc1)C3 (configuration not stated),0.07
COc1ccc(-c2cc(-c3ccccc3)n3ncnc3n2)cc1,-0.22
Cc1cc(C)n2nc(C(C)(C)C)cc2n1,0.27
Cn1c(=O)n(CC(=O)O)c(=O)c2c1nc1n2CCN1c1ccc(F)cc1,5.4*
COC(=O)C1=C(C)NC2=C(C(=O)CC(C)(C)C2)C1c1ccccc1OC (configuration not stated),2.8
c1ccc(-c2c(-c3ccccc3)n(Cc3ccco3)c3ncnc(NCc4ccco4)c23)cc1,2.8
CC(=O)Oc1ccc(CC2SC(=O)NC2=O)cc1 (configuration not stated),-0.85
CCCCCCCNC1CC(=O)N(c2ccc(Br)cc2)C1=O (configuration not stated),0.02
CCN(CC)C(=S)Oc1c(C)c(C)nc(=S)n1CCCOC,9.4*
O=C(c1cc(-c2ccc3c(c2)OCO3)nc2ccccc12)N1CCN(Cc2ccc3c(c2)OCO3)CC1,1.4
COc1ccc(OCCCC(=O)Nc2nc3ccc(S(C)(=O)=O)cc3s2)cc1,-2.4
COc1ccc(O)c(C2=NN3C(C2)c2cccc(OC)c2OC3c2ccccc2F)c1 (configuration not stated),0.02
Cn1nccc1C(=O)Nc1ccc(Cl)cc1,-1.8
SMILES,Dicer inh
FC(F)(F)c1ccc(Oc2ccc(-c3nc(-c4ccc(Cl)s4)cs3)cc2)nc1,1.1
O=C(CSc1n[nH]c(=O)n1-c1ccccc1)c1ccc2c(c1)OCCO2,1.2
CC1C=CCC2C(=O)N(c3ccc(C(=O)O)cc3)C(=O)C12 (configuration not stated),-1.1
COc1ccc(Cl)cc1NC(=O)Nc1nnc(C2CC2)s1,-0.31
C=CCOC(=O)c1sc(N2C(=O)c3oc4ccccc4c(=O)c3C2c2ccccc2)nc1C (configuration not stated),-0.59
O=C1C(=O)N(CCCN2CCOCC2)C(c2ccccc2)/C1=C(\O)c1ccccc1 (configuration not stated),0.77
COc1ccc(C2CC(c3ccc(Cl)cc3)Nc3nc(N)nn32)cc1OC (configuration not stated),-1.2
CCc1ccc(NS(C)(=O)=O)cc1,1.2
CC(=O)[C@@]12OC(C)(c3ccccc3)O[C@@H]1C[C@H]1[C@@H]3CCC4=CC(=O)CC[C@]4(C)[C@H]3CC[C@@]12C (some centres not stated),-0.12
c1ccc(CNc2nc3ccccc3n2CCN2CCCCC2)nc1,3.5*
Cc1cc(=O)n(-c2nc3ccccc3[nH]2)[nH]1,4.3*
C=CCOc1ccc(C2C(C(=O)c3cccs3)=C(O)C(=O)N2Cc2cccnc2)cc1 (configuration not stated),-3.8
c1cncc(C2=NN3C(C2)c2ccccc2OC3c2cccs2)c1 (configuration not stated),-0.24
COc1ccc(/C=C/c2nc(-c3ccncc3)no2)cc1OC,1.4
O=c1oc(-c2ccccc2)nc2sc3c(c12)CCCCC3,3.1*
O=C1CC(Cc2ccc(Cl)cc2)C(=O)N1c1ccccn1 (configuration not stated),-0.83
Cc1nn(-c2ccccc2)c2c1C(=O)C(Br)C(c1ccccc1)C2 (configuration not stated),-1.4
CC(=O)Nc1ccc(S(=O)(=O)Oc2ccccc2N2CCCCC2)cc1,-0.23
Cc1ccc(C)c(Nc2nc(-c3cccnc3)cs2)c1,3.3*
CCCOC(=O)C1=C(C)NC2=C(C(=O)CC(C)(C)C2)C1c1ccccc1OCC (configuration not stated),0.41
CC(NCC(O)Cn1c2ccccc2c2ccccc21)C(=O)O (configuration not stated),-4.7
CN1Cc2cccc(C(=O)O)c2C1=O,-0.81
CCOc1ccc(-n2nc3cc(C)c(N)cc3n2)cc1,4.6*
c1ccc(-c2ccc(-c3nc(-c4ccccn4)no3)cc2)cc1,5.2*
Cc1csc(NS(=O)(=O)c2ccccc2)n1,-0.02
SMILES,Dicer inh
COc1ccccc1OCCn1cc(C(=O)C(C)(C)C)c2ccccc21,0.89
c1cc(-c2nc3c4c5c(sc4ncn3n2)CCCCC5)ccn1,0.59
N/C(=N\S(=O)(=O)c1cc(C(F)(F)F)cc(C(F)(F)F)c1)N1CCSCC1,5.5*
CCn1c2ccccc2c2nnc(SCC(=O)Nc3nnc(C)s3)nc21,1.8
CC(C)(C)c1ccc(OS(=O)(=O)c2ccc(Cl)cc2Cl)cc1,-0.98
CCOC(=O)c1cc(C#N)c(Sc2nnc(SCC3CC3)s2)nc1C(F)(F)F,1.2
OCCN1CCN(CCCN2c3ccccc3Sc3ccc(Cl)cc32)CC1,32
O=S(=O)(Nc1ccccc1Cl)c1ccc(F)cc1,-0.45
Cc1nc2c(=O)n(-c3ccc(F)cc3F)nc(C)c2s1,3.2*
O=C(O)c1cc2n(n1)C(C(F)(F)F)CC(c1ccc(Cl)cc1)N2 (configuration not stated),1.7
C=CCn1c(SCc2n[nH]c(=S)n2C)nnc1-c1ccccc1,-0.49
CC(C)CCn1c(=O)[nH]c2ccccc21,0.96
Nc1ccc(O)c(-c2nc3ccccc3o2)c1,1.2
CCOc1ccsc1C(=O)NNC(=O)C1CC1,0.21
CCOC(=O)CSc1nc(C(C)=O)ccc1C#N,1.6

# Bioassay records (PubChem)
